CRFBP-R2 agonist = agonists of human CRF-binding protein/CRF-R2 receptor complex; HEK293 CRF-R2/CRF-BP, calcium dye fluorescence (FLIPR); percent of saturating CRF peptide response; activation, % at 13.2 µM; hit rate 0.46% among 350,000; AID 588473;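 active = activation of at least 50%, plus an integration ratio under a set limit after plate pattern correction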;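 note: plate controls were neutral control wells without compound for no effect and CRF at EC100 for full effect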
CRFBP-R2 block = CRF-BP/CRF-R2 complex antagonism; hit rate 0.59% among 350,000; HEK293 CRF-R2/CRF-BP, CRF-induced calcium fluorescence; AID 588475; inhibition, % at 11.8 µM;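 active = inhibition of the ligand-induced calcium signal above about 50% at the single tested concentration, limit read from the data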
SKN-1 block = inhibitors of C. elegans SKN-1; C. elegans VP596 Pgst-4::GFP/RFP ratio, acrylamide-induced, 24 h; inhibition, % at 21.8 µM; hit rate 0.49% among 360,000; AID 624304;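 active = interference check ratio from 0.5 to 1.5 plus GFP to RFP signal ratio inhibition reaching or exceeding a fixed threshold, cut at about 30% in these data, passing the limit was not always enough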
hiPSC survival = enhancers of human iPSC single-cell survival; hit rate 0.044% among 360,000; hiPSC single-cell survival, ATPlite luminescence; 100% = ROCK inhibitor wells, 0% = DMSO; survival enhancement, % at 20 µM; AID 602274; in the data active = survival enhancement above about 18%;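 note: cells exposed to compounds for 16 hours before the ATP read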
TAG inh = triacylglycerol accumulation inhibition. H9c2 cells, Nile Red lipid (TAG) fluorescence; cells loaded with 200 µM oleic acid. inhibition, % at 12.5 µM. hit rate 0.66% among 230,000;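 active = pattern-corrected inhibition of lipid staining of at least 50% with the nuclear-stain viability signal not falling by more than 50%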;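 note: 0% = DMSO wells and 100% = triacsin C control wells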
H9c2 protect = myocardial damage modulation in H9c2 cells | H9c2 cardiomyocytes, H2O2 injury protection, ATPLite, 2 h | protection from H2O2 cell death, % at 20 µM | hit rate 0.63% among 360,000;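 active = compounds giving at least 50% protection of heart cells from peroxide-induced death in the single-dose screen, raw or plate-pattern-corrected value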;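 note: 0% = DMSO wells with peroxide and 100% = DMSO wells without peroxide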
The depositor's hits bear a star; . = not tested or not shown; ! = not confirmed by another sample. Only some compounds are listed: those with a hit (about 2.5% of all), similar ones and a draw of the others.

SMILES | CRFBP-R2 agonist | CRFBP-R2 block | SKN-1 block | hiPSC survival | TAG inh | H9c2 protect
O=C1NC(c2ccc(Cl)c([N+](=O)[O-])c2)Nc2ccccc21 (stereo unspecified) | 2.5 | -14.8 | -5.0 | 1.9 | 0.3 | 55.0*
CCC(C)(C)C1CCC2(CC1)NC(=O)N(CC(=O)NCCOc1ccccc1)C2=O (stereo unspecified) | 0.5 | -10.1 | -0.3 | -2.9 | 10.0 | -4.9
COc1cccc(/C=C/c2nc(S(=O)(=O)c3ccccc3)c(N(C)C)o2)c1 | 0.9 | 2.6 | 5.5 | -0.3 | . | 0.0
Cc1c(OCC(=O)NCCN2CCOCC2)ccc2c3c(c(=O)oc12)CCC3 | -1.6 | 114.8* | 23.1 | -0.6 | . | -3.2
O=S(=O)(c1cccc2nsnc12)N1CCc2ccccc2C1 | -4.3 | 52.3* | 16.7 | 3.8 | . | 12.1
CN(C)C(CNC(C(=O)Nc1ccc(F)cc1)c1ccccc1)c1ccccc1 (stereo unspecified) | -1.7 | -9.0 | -4.9 | 0.8 | . | 6.4
CN(C)c1nc(C#N)nc(N2CCOCC2)n1 | 0.9 | -2.3 | -8.3 | -2.0 | -7.7 | 0.3
CCN(CC)c1ccc(C(=C2C=CC(=[N+](CC)CC)C=C2)c2ccc(S(=O)(=O)O)cc2S(=O)(=O)[O-])cc1 | -2.5 | 5.3 | -51.5 | -3.1 | -47.7 | -4.4
COc1cc(/C=C(/C#N)c2nc3ccccc3[nH]2)ccc1OCC(=O)Nc1ccccc1C(C)C | -1.0 | -17.9 | -4.0 | -0.4 | . | 68.5*
CCCN1CCc2c(sc(NC(=O)c3ccc(S(=O)(=O)N(C)c4ccccc4)cc3)c2C(N)=O)C1 | 98.7* | -63.2 | 9.7 | 0.4 | -15.8 | 2.4
CNC[C@H]1OCCCC[C@H](C)Oc2ccc(NC(=O)CCCN(C)C)cc2C(=O)N([C@H](C)CO)C[C@@H]1C | 0.4 | 37.2 | 17.0 | 0.8 | -17.7 | 3.1
CC(OC(=O)Cc1n[nH]c(=O)c2ccccc12)C(=O)Nc1ccc(S(N)(=O)=O)cc1 (stereo unspecified) | 0.3 | 12.5 | 6.9 | 1.7 | 9.7 | 48.3
O=S(=O)(NC1CCCC1)c1ccc(S(=O)(=O)NC2CCCC2)cc1 | 56.0* | -71.4 | 12.4 | -2.6 | . | -6.2
CC(C)c1ccc(NC(=O)C2CC(=O)N(C3CCCC3)C2)cc1 (stereo unspecified) | 0.7 | -14.8 | -7.9 | -0.2 | . | 0.9
Cc1ccc(NC(=O)C2=C(c3ccccc3)S(=O)(=O)CCS2(=O)=O)cc1 | 54.7* | -51.9 | -7.2 | -1.0 | 91.5 | -37.0
CCOC(=O)C1CCCN(C(=O)c2cc(C)oc2C)CC1 (stereo unspecified) | . | . | -5.1 | -2.8 | 0.9 | -3.0
CCOC(=O)/C(C#N)=C\c1cc(C)n(-c2ccccc2)c1C | -1.2 | 39.4 | 4.2 | -3.9 | 11.1 | -13.5
N#Cc1cnn2cc(-c3ncc(C(F)(F)F)cc3Cl)cnc12 | -1.4 | -21.5 | -7.2 | -1.9 | . | 59.1*
Nc1ccc(C(=O)N/N=C\c2cc(N=Nc3cccc4ccccc34)ccc2O)cc1 | -0.3 | 59.2* | 5.9 | -1.1 | 56.4* | 49.3
Cc1ccccc1NC(=O)Cc1nc(COC(=O)c2cccc(O)c2)cs1 | -0.5 | 1.3 | 41.8* | -0.3 | 24.7 | -8.3
COc1cc(-c2n[nH]c(=S)n2/N=C/c2cccn2C)cc(OC)c1OC | 103.9* | -17.8 | 2.4 | -0.1 | -0.6 | -0.2
Cc1nc(-c2cccc(NC(=O)c3ccco3)c2)cs1 | 1.4 | -1.1 | 35.6* | -0.1 | 1.5 | 3.1
O=Nc1c(O)n(Cc2c(Cl)cccc2Cl)c2ccccc12 | 163.3* | -8.8 | 7.9 | -0.2 | 5.6 | -10.7
COc1ccc(NC2CCCN(C(=O)c3cccc(C)n3)C2)cc1OC (stereo unspecified) | 0.5 | 102.7* | 1.8 | -0.4 | . | -1.2
Nc1c(C(=O)NC2CCCC2)c2nc3ccccc3nc2n1N | 0.4 | -28.5 | 2.6 | 5.5 | 43.7 | 62.0*
SMILES | CRFBP-R2 agonist | CRFBP-R2 block | SKN-1 block | hiPSC survival | TAG inh | H9c2 protect
O=C(NCc1cc(C(F)(F)F)ccc1Cl)c1cccc2c1C(=O)c1ccc(N3CCC(Cc4ccccc4)CC3)cc1S2(=O)=O | 73.0* | -26.7 | 0.0 | -2.0 | -49.2 | 3.3
Cc1cccc(OC(C)C(=O)N2CCN(Cc3ccc4c(c3)OCO4)CC2)c1 (stereo unspecified) | -0.8 | 0.9 | 20.2 | 0.2 | . | 1.5
Oc1c(Cl)cc(Cl)cc1/C=C/c1ccc2cccc(O)c2n1 | 86.7* | -101.6 | 9.9 | -0.1 | 5.7 | -26.4
COc1ccc(C(C(=O)NCc2ccccc2)n2c(=O)c(-c3ccco3)nc3ccccc32)cc1 (stereo unspecified) | . | . | -0.7 | . | . | .
COc1ccc(CC(=O)NC(=S)Nc2cccc(C)c2)cc1 | 58.4* | -24.7 | 13.2 | -0.6 | -1.2 | -4.4
CCOc1ccccc1-n1c(C)nc2cc(C(=O)O)ccc21 | 0.9 | 70.2* | -2.1 | -0.5 | 1.1 | 2.2
O=S(=O)(NC1CCCCCCC1)c1ccc(F)cc1 | -0.9 | -9.4 | 6.5 | 0.1 | -8.5 | -5.8
O=C(c1cn(Cc2ccccc2)nc1-c1ccccc1)N1CCN(c2ccccn2)CC1 | 0.3 | -16.4 | -5.3 | -0.5 | 13.5 | -1.0
Clc1ccc(-c2cc(CSc3cccc(Cl)c3)on2)cc1 | 3.0 | 15.6 | 60.2* | 3.3 | -8.9 | -19.3
COc1ccc(CNC(=S)Nc2cccc(C)c2C)cc1 | -1.2 | 51.6* | -0.5 | -5.9 | . | -8.9
COc1cccc(/C=N/NC(=O)NC2CCCCC2)c1O | 0.9 | -12.5 | -10.2 | 0.4 | -5.0 | -4.6
NC(=O)c1ccc(-c2ccc(N3C(c4ccsc4)=Cc4ccc(F)cc4C3CC(=O)c3ccco3)cc2)cc1 (stereo unspecified) | . | . | 22.6 | 0.2 | . | .
CC1(C)CC(=O)C2=C(C1)OC(/N=C/N1CCOCC1)=C(C#N)C2c1ccccc1 (stereo unspecified) | -1.2 | -1.9 | -11.7 | -1.2 | -10.2 | 22.7
N#Cc1c(N)[nH]c(C(=O)c2ccccc2)c1-c1ccc(Cl)cc1 | . | . | -29.9 | -1.0 | . | .
NC(Cc1ccc(C(F)(F)F)cc1)c1csc(Nc2ccc(C(=O)NCc3ccco3)cn2)n1 (stereo unspecified) | . | . | 9.5 | -1.5 | 36.5 | 22.8
C(=C\c1nc(-c2cccnc2)no1)/c1ccccc1 | -1.8 | -2.1 | 65.7* | 1.4 | 17.7 | -0.9
O=C(O)c1ccccc1NC(=O)c1ccccc1Nc1ccccc1 | -0.5 | 52.1* | -4.9 | -0.5 | . | -4.6
CNc1ccc(Br)cc(C(=O)/C=C/c2cccc(OC)c2OC)c1=O | 2.2 | 6.4 | -10.3 | -1.9 | . | 18.3
Cc1ccc(NC(=O)CSC2=C(C#N)C(c3ccco3)C3=C(CC(C)(C)CC3=O)N2)cc1 (stereo unspecified) | -1.6 | 25.3 | 14.0 | -0.3 | 3.2 | -7.7
Cc1ccc(S(=O)(=O)Nc2ccc3cc([N+](=O)[O-])ccc3c2[N+](=O)[O-])cc1 | 5.8 | 80.9* | 13.2 | 1.1 | -13.6 | -9.7
Cc1ccc(S(=O)(=O)N2CCCC2)cc1C(=O)NCCN1CCOCC1 | 3.6 | -13.7 | 8.9 | 0.6 | -15.4 | -6.5
COC(=O)CSC1=C(C#N)C(c2ccc(C)o2)CC(=O)N1 (stereo unspecified) | -2.2 | -17.2 | -4.4 | -0.6 | 1.0 | -9.6
Clc1ccc(-c2csc(-c3ccno3)n2)cc1 | -0.8 | 3.4 | 13.3 | 0.0 | -7.3 | -2.1

Screens (PubChem BioAssay)
